An excerpt weighted towards active compounds, which were near 4.5% of everything screened.
OvCa metastasis = Primary qHTS assay for Inhibitors of ovarian cancer metastasis using an organotypic tumor microenvironment (TME) model | SKOV3ip1-GFP adhesion/invasion on 3D omental model, fluorescence | Potency, µM (top dose mostly 45.8 µM), actives largely listed as inhibitors | 0.1% of 46,000 active; note: nearly all actives have a fitted effect of over 65% in size
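qHTS, 4-pt dose (0.36-46 umol/L); SKOV3ip1-GFP, 1,200 cells/well, no FBS; primary omental fibroblast/mesothelial co-culture 48 h pre-grown; 2 h RT + 16 h 37 C; PBS wash, 4% PFA; GFP count 488/509 nm.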
DRV1 agonist = qHTS for Agonists of Human Resolvin D1 Receptor DRV1. Probable G-protein coupled receptor 32 (Homo sapiens), O75388. CHO-K1 GPR32 beta-arrestin PathHunter luminescence, 90 min; zero percent set by DMSO-only wells. activation, % at 76.9 µM. 2.5% of 48,000 active. AID 1346428, 2018;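 active = activation of at least 60% and not above a set upper limit, about 1 call in 100 departs from these limits; inconclusive = activation of 40% to 60%, or above that upper limit; inactive = activation under 40%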
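Beta-arrestin recruitment read-out: luminescence from complemented beta-Gal in CHO-K1 GPR32 PathHunter cells, measured 1 h after detection reagent at ambient temperature following 90 min compound exposure at 37 °C; DMSO served as basal (EC0) control.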
HTT-AS act = Primary qHTS for Identification of Small Molecule Activators of Huntingtin-Antisense Promoter Activity. HEK293 HTT-AS promoter firefly luciferase reporter, 24 h; response scale: percent change from vehicle, -100% = no light. 0.24% of 48,000 active. Potency, µM (doses to about 57.5 µM), hits mostly activators; note: nearly all actives have a fitted effect of over 55% in size
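HEK293 Fluc reporter, 2,500 cells/well, 24 h pre-culture; cpds up to 57.5 uM final, 24 h 37 degrees C; Dual-Glo, 10 min RT; normalized vehicle = 0%, zero RLU = -100%.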
HTT promoter inh = Primary qHTS for Identification of Small Molecule Inhibitors of Huntingtin Promoter Activity. HEK293 HTT promoter firefly luciferase reporter, 24 h. Potency, µM (titrated, usually from 57.5 µM), actives largely listed as inhibitors. 0.93% of 48,000 active. AID 1508623, 2021; note: nearly all actives have a fitted effect of over 50% in size
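Quantitative HTS used concentration series of up to 57.5 uM final on HEK293 luciferase reporter cells, 24 h at 37 degrees C. Readout was Dual-Glo firefly luminescence.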
NTMT1 inhibitor = Primary qHTS for Inhibitors of N-terminal methyltransferase 1 (NTMT1): MTaseGlo Assay; N-terminal Xaa-Pro-Lys N-methyltransferase 1 (Homo sapiens), Q9BV86; NTMT1 MTase-Glo SAH luminescence, purified enzyme; Potency, µM (highest dose often 114 µM), usual class: inhibitors; 2.5% of 59,000 active; AID 1645870, 2021; note: nearly all actives have a fitted effect of over 65% in size
Target sequence (Q9BV86 whole entry, looked up): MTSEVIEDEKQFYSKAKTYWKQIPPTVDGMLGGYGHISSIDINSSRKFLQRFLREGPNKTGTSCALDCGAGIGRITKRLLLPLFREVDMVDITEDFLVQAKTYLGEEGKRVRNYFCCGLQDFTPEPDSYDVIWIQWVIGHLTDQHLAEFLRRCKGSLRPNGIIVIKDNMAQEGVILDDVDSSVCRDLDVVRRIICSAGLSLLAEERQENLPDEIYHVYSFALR
Sfp qHTS opt = qHTS Assay for Inhibitos of Bacillus subtilis Sfp phosphopantetheinyl transferase (PPTase): Chemistry Optimization Followup; purified Sfp PPTase enzyme activity, qHTS; 78% of 230 active; shares compounds with NTMT1 inhibitor; Potency, µM (highest dose often 114 µM), hits mostly inhibitors
HM489 growth = qHTS for Inhibitos of Bacillus subtilis Sfp phosphopantetheinyl transferase (PPTase): Chemistry Optimization Followup in B. Subtilis HM489 | shares compounds with NTMT1 inhibitor | B. subtilis HM489 (acpS-) growth, BacTiter-Glo, 5 h | Potency, µM (series often up to 114 µM), usual class: inhibitors | 50% of 220 active
Sfp gel opt = Gel-Based Assay for Inhibitos of Bacillus subtilis Sfp phosphopantetheinyl transferase (PPTase): Chemistry Optimization Followup | shares compounds with NTMT1 inhibitor | purified Sfp PPTase, gel-based product detection | Potency, µM (doses to about 250 µM), hits mostly inhibitors | 54% of 220 active | AID 540355, 2011
Sfp inh SAR2 = qHTS Assay for Inhibitors of Bacillus subtilis Sfp phosphopantetheinyl transferase (PPTase): SAR Round 2; AID 602370, 2012; Potency, µM (series often up to 57.1 µM), most hits filed as inhibitors; purified Sfp enzyme, PPTase activity, qHTS; 87% of 230 active; shares compounds with NTMT1 inhibitor
HSD17B4 counter = Extended Characterization of HPGD Inhibitors: Counterscreen Against HSD17b4 | shares compounds with NTMT1 inhibitor | purified HSD17B4, estradiol/NAD+, NADH fluorescence | Potency, µM (highest dose often 57.1 µM), actives largely listed as inhibitors | 10% of 230 active | AID 743187, 2013
ALDH1A1 inh = Extended Characterization of HPGD Inhibitors: Counterscreen Against ALDH1A1 | 93% of 230 active | Potency, µM (titrated, usually from 57.1 µM), actives largely listed as inhibitors | shares compounds with NTMT1 inhibitor | recombinant ALDH1A1, NADH fluorescence, propionaldehyde/NAD+
NNMT inh = Counterscreen qHTS for Inhibitors of N-terminal methyltransferase 1 (NTMT1): NNMT MTaseGlo assay. 10% of 120 active. NNMT MTase-Glo luminescence, SAH detection. shares compounds with NTMT1 inhibitor. Potency, µM (top dose mostly 57.1 µM), hits mostly inhibitors
Target sequence (P40261 whole entry, looked up): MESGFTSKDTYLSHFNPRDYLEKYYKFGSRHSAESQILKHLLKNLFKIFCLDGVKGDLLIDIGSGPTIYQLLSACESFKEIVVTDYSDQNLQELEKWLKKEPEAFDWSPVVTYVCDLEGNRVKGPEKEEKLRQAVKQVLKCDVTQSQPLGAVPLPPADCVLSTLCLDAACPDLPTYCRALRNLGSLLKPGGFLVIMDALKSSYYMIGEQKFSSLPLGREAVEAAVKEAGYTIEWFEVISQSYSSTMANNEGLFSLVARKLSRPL
Of the large screens only hits and unclear results are named; the others gave an inactive call (follow-up assays come after a bar, where shown). Unless noted, calls come from the whole dose curve; as a rule, active = well fitted curve in the direction sought with a large enough effect; inconclusive = small, poorly fitted or top-dose-only effect, or another doubt; inactive = no such curve, though single readings can be large; an effect the other way counts as inactive or inconclusive.

O=C(NCCN1CCCC1)c1cc(-c2ccc(CN3CCOCC3)cc2)nc2ccc(F)cc12	none (no result: OvCa metastasis, DRV1 agonist, HTT-AS act, HTT promoter inh) | NNMT inh inactive
CSc1ccc(CCNC(=O)C(C)n2nc(C)c3c(C)n(-c4ccccc4)nc3c2=O)cc1 (stereo not given)	HTT promoter inh inconclusive
NCCOc1cc(C(=O)Nc2cc(OCCN)c3ccccc3n2)nc(C(=O)Nc2cc(OCCN)c3ccccc3n2)c1	NTMT1 inhibitor 22µM (no result: OvCa metastasis, DRV1 agonist, HTT-AS act, HTT promoter inh) | NNMT inh inactive
Cc1ccnc(NC(=S)NCCNc2cccc(C(F)(F)F)c2)c1	NTMT1 inhibitor inconclusive (no result: OvCa metastasis, DRV1 agonist, HTT-AS act, HTT promoter inh) | Sfp qHTS opt inconclusive | HM489 growth inconclusive | Sfp gel opt inactive | Sfp inh SAR2 6.46µM | HSD17B4 counter 6.07µM | ALDH1A1 inh 19.2µM
COc1cccc(CNC(=O)c2nc(Cn3nc(C)c(Br)c3C)no2)c1	none
COc1ccc(NS(=O)(=O)c2ccc3[nH]c4c(c3c2)CCCC4)c(OC)c1	HTT promoter inh inconclusive
Cc1cn2c(=O)cc(COc3ccccc3NC(=O)c3ccc(C(C)(C)C)cc3)nc2s1	none
COc1cccc(C(=O)NCCNc2nc3cc(C)cc(C)c3cc2C#N)c1	none (no result: OvCa metastasis, DRV1 agonist, HTT-AS act, HTT promoter inh) | NNMT inh inconclusive
Cc1ccnc(NC(=S)NCCN(C)c2cccc(C(F)(F)F)c2)c1	none (no result: OvCa metastasis, DRV1 agonist, HTT-AS act, HTT promoter inh) | Sfp qHTS opt inconclusive | HM489 growth inactive | Sfp gel opt inactive | Sfp inh SAR2 inconclusive | HSD17B4 counter inactive | ALDH1A1 inh 15.2µM
Cc1ccc(C)c(NC(=O)N(C)CCc2c(C)nn(C)c2C)c1	none
Cc1ccc(CCNC(=O)c2cc3c(=O)oc4ccccc4c3s2)cc1	none
